Experimental data from the supplement of paper PMC4709259.
Where a name gives a salt, the structure may show the parent alone. ± gives the standard deviation.

What was measured:
Jurkat [1] = test: mean cell size (FSC-A) relative to DMSO control (fraction of control); higher = larger cells; settings: 48 h
How it was run: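 Jurkat cells at 600 cells/µl were incubated for 1 h and then treated for 48h with the Enzo Screen-Well FDA Approved Drug Library v2.0 at 25µM, with DMSO at 0.9% (v/v) final. Compounds that reduced counts below 20% of controls were retested in 10-fold dilutions down to 25nM. Cell count and mean cell size, taken as forward scatter area, were measured by flow cytometry relative to solvent-only controls. Each plate carried 6-12 controls, and values are means of 3 biological replicates.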

Jurkat [2] = test: cell count relative to DMSO control (fraction of control); higher = more cells (less growth inhibition); settings: 48 h

| SMILES | mean cell size (Jurkat [1]) | cell count (Jurkat [2]) |
| --- | --- | --- |
| CCN(C)C(=O)Oc1cccc([C@H](C)N(C)C)c1 [Rivastigmine Tartrate] (concentration: 25 µM) | 1.01 ± 0.022 | 0.843 ± 0.13 |
| CCOC(=O)CC(SP(=S)(OC)OC)C(=O)OCC (configuration not stated) [Malathion] (concentration: 25 µM) | 0.916 ± 0.041 | 1.06 ± 0.074 |
| CCOC(=O)c1cncn1[C@H](C)c1ccccc1 [Etomidate] (concentration: 25 µM) | 1.04 ± 0.049 | 0.854 ± 0.055 |
| O=C1CC[C@@]2(O)[C@H]3Cc4ccc(O)c5c4[C@@]2(CCN3CC2CC2)[C@H]1O5 [Naltrexone·HCl] (concentration: 2.5 µM) | 0.985 ± 0.049 | 0.399 ± 0.091 |
| C=CCN1C[C@H](C(=O)N(CCCN(C)C)C(=O)NCC)C[C@@H]2c3cccc4[nH]cc(c34)C[C@H]21 [Cabergoline] (concentration: 25 µM) | 0.889 ± 0.02 | 0.234 ± 0.08 |
| Cc1cccc([C@H](C)c2c[nH]cn2)c1C [Dexmedetomidine·HCl] (concentration: 25 µM) | 0.942 ± 0.06 | 0.375 ± 0.13 |
| C=C1C[C@@H]2[C@H](CC[C@]3(C)C(=O)CC[C@@H]23)[C@@]2(C)C=CC(=O)C=C12 [Exemestane] (concentration: 25 µM) | 0.914 ± 0.029 | 0.422 ± 0.12 |
| C[N+]1(C)CCCC(OC(=O)C(O)(c2ccccc2)c2ccccc2)C1 (configuration not stated) [Mepenzolate Bromide] (concentration: 25 µM) | 0.91 ± 0.039 | 1.15 ± 0.042 |
| CCCCCCC(=O)O[C@H]1CC[C@H]2[C@@H]3CCC4=CC(=O)CC[C@]4(C)[C@H]3CC[C@]12C [Testosterone Enanthate] (concentration: 25 µM) | 0.954 ± 0.047 | 0.703 ± 0.12 |
| CC(C)C[C@H](CN)CC(=O)O [Pregabalin] (concentration: 25 µM) | 1.03 ± 0.02 | 0.592 ± 0.12 |
| CCN(C(C)=O)c1cccc(-c2ccnc3c(C#N)cnn23)c1 [Zaleplon] (concentration: 25 µM) | 1 ± 0.059 | 0.664 ± 0.14 |
| CN1C[C@H](C(=O)N[C@]2(C)O[C@@]3(O)[C@@H]4CCCN4C(=O)[C@H](Cc4ccccc4)N3C2=O)C=C2c3cccc4[nH]cc(c34)C[C@H]21 [Ergotamine Tartrate] (concentration: 25 µM) | 1.07 ± 0.054 | 0.745 ± 0.057 |
| COC[C@@H](NC(C)=O)C(=O)NCc1ccccc1 [Lacosamide] (concentration: 25 µM) | 0.927 ± 0.067 | 0.639 ± 0.031 |
| CN1C(=O)CN=C(c2ccccc2)c2cc(Cl)ccc21 [Diazepam] (concentration: 25 µM) | 0.911 ± 0.048 | 0.925 ± 0.098 |
| N[C@@H]1C[C@H]1c1ccccc1.N[C@H]1C[C@@H]1c1ccccc1 [Tranylcypromine Hemisulfate] (concentration: 25 µM) | 0.926 ± 0.0078 | 0.931 ± 0.063 |
| NCC1(CC(=O)O)CCCCC1 [Gabapentin] (concentration: 25 µM) | 0.943 ± 0.02 | 0.935 ± 0.036 |
